About 4,000 (1.1%) of roughly 380,000 compounds were called active. Inconclusive results (about 3%) are left out. Only a selection was taken, and actives are over-represented in it overall. Unmarked numbers belong to inactive results. Calls follow the shape of the dose curve; as a rule, active = well fitted activation curve with a large enough effect; inconclusive = small, poorly fitted or top-dose-only effect; inactive = no such curve, though single readings can be large or run the other way.
test: qHTS Assay to Identify Small Molecule Activators of BRCA1 Expression; details: MCF7-BRCA1-FFLuc reporter, luminescence, 48 h; series mostly up to 46.1 µM; activation: at the top concentration; also: nearly all actives have a fitted effect of over 80% in size
In short: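 Reporter cells (MCF7, BRCA1 promoter-firefly luciferase) received library compounds across a concentration series for 48 h. End-point luminescence was measured and concentration-effect curves derived after normalization.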
Potency is read from the fitted curve at half-maximal effect.

SMILES | activation [%] | Potency
CCn1cc(C(=O)N(C)Cc2ccccc2)c(=O)c2cc(S(=O)(=O)N3CCCCCC3)ccc21 | -20.1 | 
Cc1c(C)c(C)c(S(=O)(=O)NCCc2ccccn2)c(C)c1C | -0.0453 | 
COc1ccc2[nH]cc(CCN3C(=O)c4ccc(C(=O)O)cc4C3=O)c2c1 |  | 10 µM (active)
Cc1ccc(C)c(NC(=S)NNC(=S)Nc2ccc(C(C)C)cc2)c1 | -7.76 | 
NS(=O)(=O)c1ccc(NC(=O)CSc2nnc3c(n2)[nH]c2ccccc23)cc1 | 0 | 
CCN(C(=O)c1sc2cc(OC)ccc2c1Cl)c1ccccc1 | -24.9 | 
Cc1cc(C)cc(NC(=O)CCS(=O)(=O)c2cc3c4c(c2)CCN4C(=O)CC3)c1 | 6.06 | 
CCOC(=O)c1c(C)[nH]c(C)c1S(=O)(=O)N1CCC(C(=O)Nc2ccc(C)c(Cl)c2)CC1 | -39.2 | 
Fc1ccc(COc2ccc(-c3nnco3)cc2)cc1 |  | 11.2 µM (active)
CCOc1ccccc1NC(=O)C1=C(C)Nc2ncnn2C1c1ccc(NC(C)=O)cc1 (centres undefined) | -11.2 | 
CC(C)CC(=O)Nc1ccc(Cc2ccncc2)cc1 | -0.517 | 
CCN(CC)C(=O)CSc1nnc(-c2ccc(S(=O)(=O)NCc3ccccc3Cl)cc2)o1 | -7.09 | 
O=C(COc1ccccc1)OCc1cc(=O)n2nc(-c3cccs3)sc2n1 | 0 | 
OC(c1nnc(-c2ccccc2)o1)c1cccs1 (centres undefined) |  | 11.2 µM (active)
NS(=O)(=O)c1ccc(NC(=S)N2CCCC2)cc1 | -14.7 | 
Cc1cccc(C(=O)OC(C)CN2CCN(C)CC2)c1 (centres undefined) |  | 8.91 µM (active)
O=C(Nc1ccc(Cl)cc1)Nc1ccc(Oc2cccnc2)nc1 | 28.1 | 
CCCCCCCNc1ccc(/C=C/c2ccnc3ccccc23)cc1 | -60.9 | 
CCc1ccc(C(=O)COC(=O)c2ccco2)cc1 | 55.8 | 
C=C1C=C(C(F)F)n2ncc(C(=O)NCCc3ccccc3OC)c2N1 | -8.16 | 
O=C(COC(=O)c1ccccc1C(=O)c1ccccc1)c1ccco1 | 2.69 | 
COc1ccc(-c2cc(C(F)(F)F)n3nc(-c4ccccc4)cc3n2)cc1OC | -55.7 | 
COc1ccc(NC(=O)CSc2ccc(-c3ccco3)nn2)c(OC)c1 | -0.876 | 
CCC(=O)Nc1ccc(C(=O)Nc2cccc(OC)c2)cc1 |  | 12.6 µM (active)
CCN1C(=O)/C(=C2\SC(N3CCCCC3)=NC2=O)c2ccccc21 |  | 10 µM (active)
O=C1Oc2ccccc2C(=O)/C1=C/c1ccccc1O | -43.4 | 
Cc1cccc(NC(=O)c2nnn(CC(=O)Nc3ccc(C(C)C)cc3)c2N)c1C | 72.2 | 
CCN(CCCNC(=O)c1c(C)oc2ncn(CC(C)C)c(=O)c12)Cc1ccccc1 | 0 | 
COc1ccc2cc(CNc3ccc(OC)c(OC)c3)c(=O)n(CC(=O)Nc3ccccc3F)c2c1 | 6.1 | 

Reference: PubChem BioAssay AID624202 (National Center for Advancing Translational Sciences (NCATS), 2012)
